Source: PubChem BioAssay (several laboratories)
Shn3 inh set2 – reduction of Shn3 3'UTR firefly luciferase signal, primary screen, Schnurri-3 inhibitor project, cell-based, Clone20 osteoblasts, set 2 | Clone20 osteoblast Shn3 3'UTR firefly luciferase, 24 h | inhibition, % at 12.5 µM | 0.52% of 360,000 active | AID 588674, 2011;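 active = mean inhibition of at least 75% with every replicate also reaching 75%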
Peg3 prom inh – Peg3 promoter-driven luciferase inhibitors, primary screen, cell-based, HeLa, luciferase luminescence; HeLa PEG-Prom luciferase reporter, overnight; inhibition, % at 20 µM; 1.7% of 360,000 active;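 active = inhibition of at least 50% at 20 µM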
KKLEB tox – cytotoxicity in KKLEB CF airway cells, primary screen, cytotoxicity control for CF NF-kB inhibitor project, cell-based, uHTS, fluorescence assay plates | KKLEB CF airway cells viability, ATPlite luminescence, overnight; stronger effect = lower value; cells stimulated with P. aeruginosa culture filtrate | activity change (cytotoxicity), % at 5 µM | 0.36% of 360,000 active;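 active = corrected activity change at or below -50% at 5 µM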
CF NFkB inh – inhibitors of PAF-induced NF-kB signaling, primary screen, cell-based, GFP fluorescence, uHTS; KKLEB NF-kB-GFP reporter, GFP fluorescence overnight; inhibition, % at 5 µM; 0.86% of 360,000 active; AID 588850, 2011;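 active = at least 50% inhibition at 5 µM, scaled per plate between neutral and stimulator controls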;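 note: PAF is a Pseudomonas aeruginosa culture filtrate used as stimulus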
MITF TRPM1 inh – inhibitors of MITF-dependent TRPM1 promoter reporter, primary screen, cell-based, SK-MEL-5, single point, luciferase | SK-MEL-5 TRPM1 promoter luciferase, 24 h | inhibition, % at 12.5 µM | 0.83% of 330,000 active | AID 488899, 2010;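 active = mean inhibition across replicates of 60% or more, whatever share of single replicates reaches that level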
HIF-2a block – HIF-2a reporter inhibitors, primary screen, luminescence, 786-0 RCC cells | 786-0 RCC cells HIF-2a reporter, luciferase luminescence, overnight | inhibition, % at 18.8 µM | 0.72% of 360,000 active | AID 624352, 2012;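 active = inhibition of the luminescence signal of 40% or more relative to plate controls, in a single-dose primary screen at 18.75 µM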
Large screens that a line does not name were inactive. In the library only some 2.8% were active in any assay of this set; here they are far more common.

c1ccc2c(NCCc3c[nH]c4ccccc34)c3ccccc3nc2c1	Peg3 prom inh 99, MITF TRPM1 inh 88, HIF-2a block 44
CCCCC1(Cc2cccc([N+](=O)[O-])c2)C(=O)N(c2ccccc2)N(c2ccccc2)C1=O	Peg3 prom inh 52
CCN(Cc1cc(=O)n2ccsc2n1)c1cccc2ccccc12	none
O=S(=O)(Nc1nc2ccccc2nc1Nc1cccc(S(=O)(=O)N2CCCCC2)c1)c1ccccc1	Peg3 prom inh 69, KKLEB tox -61, CF NFkB inh 65
Cc1cc(Cl)ccc1NC(=S)NCCC(c1ccccc1)c1ccccc1	Peg3 prom inh 68
CC(C)c1nc2cc(C(=O)N3CCN(c4cnccn4)CC3)ccc2o1	none
COCCNc1nc(NCc2cccc(OC)c2)c2sc(-c3ccccc3)cc2n1	Peg3 prom inh 57 (no result: MITF TRPM1 inh)
CC(NC(=O)Cn1ncc(Cl)c(Cl)c1=O)C12CC3CC(CC(C3)C1)C2 (stereo not given)	Shn3 inh set2 98, Peg3 prom inh 97, KKLEB tox -78, CF NFkB inh 84, MITF TRPM1 inh 108, HIF-2a block 91
CCc1ccc(N=C2NC(=O)/C(=C/c3cc(OC)c(O)c(OC)c3)S2)cc1	none
O=C(NCC(=O)N1CCN(S(=O)(=O)c2ccccc2C(F)(F)F)CC1)c1sc2ccccc2c1Cl	KKLEB tox -55
Cc1ccc(NC(=O)c2ncn(CC(=O)N[C@H](C)c3cccc4ccccc34)n2)cc1C	none
CC[C@@H](C)[C@H](C(CC(=O)N1CCCC1[C@@H](OC)[C@H](C)C(=O)N[C@H](Cc1ccccc1)c1nccs1)OC)N(C)C(=O)[C@H](NC(=O)[C@@H](C(C)C)N(C)C)C(C)C (stereo not given in full)	CF NFkB inh 62
CC(C)C(NC(=O)c1ccc(Cl)c([N+](=O)[O-])c1)C(=O)NCc1ccccn1 (stereo not given)	none
COC1(OC)N=C(N)C2(C#N)C(c3ccc(F)cc3)C12C#N (stereo not given)	none
COc1ccc(OC)c(Nc2ncnc3ccccc23)c1	none
CC(C)CN1C(=S)SC(C)(C)C1n1oc(=O)n(-c2ccc(Cl)cc2)c1=O (stereo not given)	Peg3 prom inh 67, KKLEB tox -56, CF NFkB inh 65
O=C(c1ccc(F)cc1)N(c1ccccn1)C1CCCCC1	none
Cc1ccc(NC(=O)CSc2nc3ccccc3c(=O)n2CCCN2CCCCC2)cc1C	Peg3 prom inh 55, MITF TRPM1 inh 70
COc1cccc(/C=N/Nc2nccnc2Cl)c1O	Shn3 inh set2 86, Peg3 prom inh 53
CN(C)S(=O)(=O)c1cccc(COc2ncnc3c(Cl)cc(Cl)cc23)c1	none
COCCNc1c(-c2cc3ccc(C)c(C)c3[nH]c2=O)nc2ccccn12	none
C[C@@H]1CN([C@@H](C)CO)C(=O)Cc2cc(NC(=O)Nc3ccc(C(F)(F)F)cc3)ccc2O[C@@H]1CN(C)S(=O)(=O)c1ccc(Cl)cc1	Peg3 prom inh 59.9
CS(=O)(=O)c1nc(S(=O)(=O)c2ccc(Cl)cc2)c(N2CCOCC2)s1	MITF TRPM1 inh 67
COc1ccc(OC)c(C(=O)Nc2c(O)ccc3ccccc23)c1	none
CC(C)CNS(=O)(=O)c1ccc(Br)cc1N1CCC[C@@H]1CO	none
S=C(NCCSCc1ccc(Cl)cc1Cl)Nc1ccccc1	none
COc1cc(-c2cnc3c(NC=O)cc(-c4ccc(S(C)(=O)=O)cc4)cn23)cc(OC)c1OC	none (no result: MITF TRPM1 inh)
O=C(N/N=C/c1cccc(F)c1)c1c(O)c2ccccc2[nH]c1=O	KKLEB tox -64, CF NFkB inh 65
Cc1ccc(-c2nc(SC(C)C(=O)N3CCOCC3)n[nH]2)cc1 (stereo not given)	none
COc1ccc(/C=C/C(=O)c2ccc3c4c(cccc24)CC3)cc1	none
COc1ccc(C(=O)N/C(N)=N/c2nc3ccccc3o2)cc1	none (no result: Shn3 inh set2)
Nc1nc2ccccc2n1/N=C/c1ccc([N+](=O)[O-])s1	MITF TRPM1 inh 66
CCOC(=O)C1(C)CCCN(C(=O)c2ccc3c(c2)OCO3)C1 (stereo not given)	none (no result: MITF TRPM1 inh)
Cc1nn(CC(C)C)c2sc(C(=O)NC3CC(C)(C)NC(C)(C)C3)cc12	none
CCCN1C(=O)C(=O)c2cc(C)ccc21	none
Cc1cccn2c(=O)c3cc(C(=O)NC4CCCC4)c(=N)n(Cc4ccc(F)cc4)c3nc12	Peg3 prom inh 58
CCOC(=S)SCC(=O)Nc1nc(-c2ccc(Br)cc2)cs1	CF NFkB inh 66
O=C(NC1CCCCC1)C(c1cccnc1)N(C(=O)CCl)c1ccc(F)cc1 (stereo not given)	Peg3 prom inh 69, MITF TRPM1 inh 87
COc1cccc(C(=O)Nc2cccc(-c3nnc(-c4ccco4)o3)c2)c1	Peg3 prom inh 94
Cc1cccc(C)c1-c1ccc(CN2C(CC(C)C)C(=O)N(Cc3cn(CCO)nn3)CCS2(=O)=O)cc1 (stereo not given)	Peg3 prom inh 58
Cc1ccc(N2C(N)=C(C#N)C(c3cccnc3)C3=C2CC(C)(C)CC3=O)cc1 (stereo not given)	none
NC(=O)c1cc[n+](CC(=O)NC(=O)Nc2ccccc2)cc1	none
COCCNC(=O)C1(C)CCN(C(=O)c2ccc(C(F)(F)F)nc2C)C1 (stereo not given)	none (no result: MITF TRPM1 inh)
CCOC(=O)C1CCCN(S(=O)(=O)c2ccc(S(=O)(=O)N3CCCC3)cc2)C1 (stereo not given)	Shn3 inh set2 88
N#CC(=C1C=CC(=NO)C(Cl)=C1)c1ccc(Cl)cc1	CF NFkB inh 53
Nc1ccc(C(=O)N/N=C\c2ccc(OC(=O)c3ccccc3Cl)cc2)cc1	none
COc1cccc(/C=N/Nc2ncnc(Cl)c2N)c1O	Peg3 prom inh 85, HIF-2a block 63
CCOc1cc(/C=C2\COc3ccccc3C2=O)ccc1OCC(=O)N(C)C	Peg3 prom inh 62
COc1ccc(-c2cn[nH]c2N)c(OC)c1	CF NFkB inh 64
O=C(N/N=C/c1ccc([N+](=O)[O-])o1)c1ccccc1-n1cccc1	MITF TRPM1 inh 78
CCCC[n+]1ccn(C2=C([O-])c3ccccc3C(=O)/C2=N\S(=O)(=O)c2ccccc2)c1	MITF TRPM1 inh 96
Cc1c(CCOC(=O)C23CC4(C)CC(C)(CC(C)(C4)C2)C3)sc[n+]1CC(=O)c1ccccc1	Shn3 inh set2 90, Peg3 prom inh 113, MITF TRPM1 inh inconclusive
COC(=O)C(C(C)=O)C1=C/C(=N\S(=O)(=O)c2ccc(C)cc2)c2ccccc2C1=O (stereo not given)	none
Cc1cc(C(=O)c2ccc(Cl)cc2)c(NC(=O)CCl)s1	Peg3 prom inh 89
CCCc1ccc(-c2cc(C(=O)Nc3ccc([N+](=O)[O-])cn3)c3ccccc3n2)cc1	none
COc1cc(C=NNc2ccccc2)ccc1OC(=O)c1ccccc1	none (no result: MITF TRPM1 inh)
O=C(O)c1ccc(Oc2nc3ccccc3s2)cc1	Peg3 prom inh 84
Cc1ccccc1NC(=O)CSc1nc2ccccc2c(=O)n1C	Shn3 inh set2 87
